In test [1] the target is Glutathione peroxidase 1 (Homo sapiens) (UniProt P07203). Nature of the test: Primary qHTS Assay for Inhibitors of Recombinant Selenoprotein Glutathione Peroxidase 1 (GPX1) (AID 1845191). Also: nearly all actives have a fitted effect of over 65% in size. Also: potency is read from the fitted curve at half-maximal effect. The following applies: recombinant GPX1, GR-coupled NADPH fluorescence, 15 min; series mostly up to 48.8 µM. A digest of the protocol: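 GPX1 10 nM, GR 100 nM, GSH 1 mM, NADPH 0.5 mM, CHP 0.5 mM (final). 30-min cpd preincubation, RT. Ex340/Em450 read t=0, t=15 min.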
Glutathione peroxidase 1 (Homo sapiens), sequence (P07203 whole entry, looked up): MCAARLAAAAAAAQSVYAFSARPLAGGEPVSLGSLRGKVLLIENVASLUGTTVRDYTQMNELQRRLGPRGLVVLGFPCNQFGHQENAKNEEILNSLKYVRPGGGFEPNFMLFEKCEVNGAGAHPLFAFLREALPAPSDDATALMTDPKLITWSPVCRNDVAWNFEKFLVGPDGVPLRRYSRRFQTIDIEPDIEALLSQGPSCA

Test [2] has as its target Phospholipid hydroperoxide glutathione peroxidase GPX4 (Homo sapiens) (UniProt P36969). Nature of the test: Primary qHTS Assay for Inhibitors of Recombinant Selenoprotein Glutathione Peroxidase 4 (GPX4) (AID 1845192). Also: nearly all actives have a fitted effect of over 65% in size. Also: potency is read from the fitted curve at half-maximal effect. To be noted: recombinant GPX4, GR-coupled NADPH fluorescence, 15 min; series mostly up to 50 µM. The method, boiled down:
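qHTS, GR-coupled: GPX4 200 nM + cpd 30 min RT → GSH 1 mM, NADPH 0.5 mM, GR 100 nM → CHP 0.5 mM start; fluor 340/450 at t0 and t15 min; no-enzyme wells as control.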
(Quantitative high-throughput screening tests each substance at several concentrations.)

In test [3] the target is Luciferin 4-monooxygenase (Photinus pyralis) (UniProt P08659). Nature of the test: Primary firefly luciferase (FLuc) qHTS assay for identification of artifact compounds. (AID 1845220). Also: nearly all actives have a fitted effect of over 60% in size. To be noted: purified firefly luciferase, luminescence, 5 min; series mostly up to 54.1 µM. The method, boiled down:
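qHTS, 15 min compound preincubation with substrate (10 uM luciferin, 10 uM ATP) at RT, then 10 nM FLuc; 5 min; luminescence; % inhibition vs no-enzyme/DMSO controls, 4-parameter Hill fit.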

Test [4] is described as follows: Primary fluorescence-based thiol-reactive (MSTI) qHTS assay for identification of artifact compounds. (AID 1845221). Also: nearly all actives have a fitted effect of over 65% in size. Also: potency is read from the fitted curve at half-maximal effect. The following applies: MSTI thiol-reactivity probe, 1 h; series mostly up to 53.8 µM. A digest of the protocol: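 Curve-fitted percent inhibition (4-parameter Hill) derived from fluorescence, Ex 525/Em 598 nm, scaled with Acetyl-MSTI and MSTI; 1 h incubation at room temperature.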

Test [5] deals with Nanoluciferase (engineered Oplophorus gracilirostris luciferase). Nature of the test: Primary Nanoluciferase (NLuc) qHTS assay for identification of artifact compounds. (AID 1845222). To be noted: NLuc-conditioned medium, Nano-Glo luminescence, 5 min; series mostly up to 54.1 µM. The method, boiled down:
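Luminescence read-out of secreted NLuc in S16 cell conditioned medium (1:55); compounds tested with 15 min RT preincubation, then Nano-Glo substrate 1:100, 5 min. % inhibition vs no-enzyme and DMSO controls, 4-parameter Hill fit.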

The record followed here is PubChem BioAssay (NCATS).

Molecules are shown by their SMILES. Inconclusive results are not listed. The source made the active and inactive calls. Calls follow the shape of the dose curve; as a rule, active = well fitted curve in the direction sought with a large enough effect; inconclusive = small, poorly fitted or top-dose-only effect, or another doubt; inactive = no such curve, though single readings can be large; an effect the other way counts as inactive or inconclusive.

Phospholipid hydroperoxide glutathione peroxidase GPX4 (Homo sapiens), sequence (P36969 whole entry, looked up): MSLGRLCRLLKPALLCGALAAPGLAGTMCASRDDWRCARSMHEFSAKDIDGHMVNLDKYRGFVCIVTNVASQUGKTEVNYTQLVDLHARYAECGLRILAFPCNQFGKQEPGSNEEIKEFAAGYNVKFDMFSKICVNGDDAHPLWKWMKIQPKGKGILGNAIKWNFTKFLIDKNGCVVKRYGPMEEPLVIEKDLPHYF

In the case of `Cc1cc2ncc(C(=O)NCC(C)(C)NCC(=O)N3CCC[C@H]3C#N)cn2n1`, the Potency entry in test [1], in test [2], in test [3], in test [4] and in test [5] was “inactive” throughout.

For the molecule `O=C(Nc1ccccc1)N1CCC(Cc2cnc3ccccc3c2)CC1`, the Potency result in test [1], in test [2], in test [3], in test [4] and in test [5] was “inactive” throughout.

On to `C=C(C)C(=O)O[C@H]1C[C@@](C)(O)C2(O)CCC(C)(/C=C3/OC(=O)C(COC)=C31)O2` (stereo not given in full), for which the Potency entry in test [1], in test [2], in test [3], in test [4] and in test [5] was “inactive” each time.

As for `Cc1cc2sc(NC(=O)Cc3ccccc3)nc2cc1Cl`, the Potency result in test [1], in test [2], in test [3], in test [4] and in test [5] was “inactive” each time.

For `CNc1cc2[nH]c(=O)n(-c3ccc(NC(=O)NS(=O)(=O)c4ccc(Cl)s4)cc3)c(=O)c2cc1F`, the Potency entry in test [1], in test [2], in test [3], in test [4] and in test [5] was “inactive” in each case.

For the molecule `CC(C)Oc1ccc(-c2cnc3c(-c4ccnc5ccccc45)cnn3c2)cc1`, the Potency entry in test [1], in test [2], in test [3], in test [4] and in test [5] was “inactive” throughout.

Consider `COc1ccc(Sc2ccc(NC(=O)c3ccccc3Cl)cc2C#N)cc1`, for which the Potency entry in test [1], in test [2], in test [3], in test [4] and in test [5] was “inactive” each time.

For `CCN1CCC[C@@H]1CNC(=O)c1ccc2c(c1)NC(=O)c1cccc(C)c1S2`, the Potency entry in test [1], in test [2], in test [3], in test [4] and in test [5] was “inactive” in each case.

`CCN(CCNC(=O)Nc1ccccc1Br)c1cccc(C)c1`: the Potency entry in test [1], in test [2], in test [3] and in test [5] was “inactive” in each case. The Potency in test [4] was 2.67 µM (active).

`C=C1C(=O)OC2/C=C(\COC(C)=O)CC/C=C(\C=O)CC(OC(=O)CC(C)C)C12` (stereo not given): the Potency entry in test [1], in test [2], in test [3], in test [4] and in test [5] was “inactive” throughout.

Turning to `CCOC(=O)C1=Cc2ccc(C(F)(F)C(F)(F)F)cc2N=C(N)C1`, the Potency entry in test [1], in test [2], in test [3], in test [4] and in test [5] was “inactive” in each case.

For the molecule `CN1CCN(c2ccc(-c3cccc(CN4CCOCC4)c3)cc2NC(=O)c2c[nH]c(=O)cc2C(F)(F)F)CC1`, the Potency entry in test [1], in test [2], in test [3], in test [4] and in test [5] was “inactive” throughout.

`Cc1cc(F)ccc1-c1nc(NCCN=C(N)NC#N)nc2c1ccc(=O)n2-c1c(F)cccc1F`: the results for the Potency in test [1] and in test [2] were 20.2 µM (active) and 22.7 µM (active), respectively. Further, the Potency result in test [3], in test [4] and in test [5] was “inactive” throughout.

Regarding `CCn1c(-c2nonc2N)nc2c(C#CCO)ncc(OCCCN)c21`, the Potency entry in test [1], in test [2], in test [3], in test [4] and in test [5] was “inactive” each time.

For the molecule `COC(=O)c1cc2c(C(F)(F)F)cc(-c3ccccc3)cc2n1O`, the Potency entry in test [1], in test [2], in test [3] and in test [5] was “inactive” throughout. Besides, in test [4], the Potency was 2.67 µM (active).

Consider `O=C(CSc1nc2ccccc2c(=O)n1-c1ccccc1)Nc1ccc2c(c1)CCC2`, for which the Potency entry in test [1], in test [2], in test [3], in test [4] and in test [5] was “inactive” each time.

On to `O=C(N[C@H](Cc1cscn1)C(=O)N[C@@H](CC1CCCCC1)[C@@H](O)[C@@H](O)C1CC1)c1nc2ccccc2[nH]1`, for which the Potency result in test [1], in test [2], in test [3], in test [4] and in test [5] was “inactive” each time.

For the molecule `COc1ccc(-n2c(SCCCN3C(=O)c4cccc5cccc(c45)C3=O)nnc2-c2ccncc2)cc1`, the Potency entry in test [1], in test [2], in test [3], in test [4] and in test [5] was “inactive” throughout.

As to `O=S(=O)(Cc1ccccc1)Nc1ccc(-c2ccc3c(cnn3-c3ccc(F)cc3)c2)c(C(F)(F)F)c1`, the Potency entry in test [1], in test [2], in test [3], in test [4] and in test [5] was “inactive” each time.

Regarding `COc1ccc(S(=O)(=O)n2cnc3cc(C)c(C)cc32)cc1`, the Potency result in test [1], in test [2], in test [3], in test [4] and in test [5] was “inactive” throughout.

For the molecule `C=CC(=O)Nc1cccc(Nc2nc(Nc3ccc(OCCOC)cc3)ncc2F)c1`, the Potency result in test [1], in test [2], in test [3] and in test [5] was “inactive” each time. The Potency in test [4] was 4.74 µM (active).

Turning to `COc1cc(/C=N\NC(=O)c2ccc3c(c2)OCO3)ccc1OCc1ccccc1`, the Potency result in test [1], in test [2], in test [3], in test [4] and in test [5] was “inactive” in each case.

For `CN(C)CCOc1cc(NS(=O)(=O)c2c(Cl)cc(C(F)(F)F)cc2Cl)ccc1Cl`, the Potency result in test [1], in test [2], in test [3], in test [4] and in test [5] was “inactive” each time.

Consider `CC(=O)C1=CCC2C3CC=C4CC(O)CC(O)C4(C)C3C(O)CC12C` (stereo not given), for which the Potency entry in test [1], in test [2], in test [3], in test [4] and in test [5] was “inactive” throughout.

On to `COc1cc(NC(=O)c2cccc(-n3cc(NC(=O)Nc4cccc(C)c4)cn3)c2)cc(OC)c1OC`, for which the Potency entry in test [1], in test [2], in test [3], in test [4] and in test [5] was “inactive” each time.

Take `C=C1C(=O)OC2/C=C(\CO)CC/C=C(\C=O)C(O)C(OC(=O)C(C)CC)C12` (stereo not given): the Potency entry in test [1], in test [2], in test [3] and in test [5] was “inactive” in each case. The Potency in test [4] is 14.7 µM (active).

Consider `CC1=CC2/C=C(\C)CCC(O)C(=O)C(O)CC(=O)C23C(=O)NC(CC(C)C)C3C1C` (stereo not given), for which the Potency entry in test [1], in test [2], in test [3], in test [4] and in test [5] was “inactive” in each case.
